# Results as given in PMC10812921, “Transcriptional Coactivator BOB1 (OBF1, OCA-B) Modulates the Specificity of DNA Recognition by the POU-Domain Factors OCT1 and OCT2 in a Monomeric Configuration”.
# Columns and labels:
# POU1 (OCT1 POU domain) = POU1 (OCT1 POU domain) (human, UniProt P14859 260-458); assay: EMSA-SELEX-seq; no BOB1; 20 mM Tris-HCl pH 7.6, 140 mM NaCl, 10% glycerol, 0.5 mM EDTA, 0.05% Triton X-100, 0.1 mg/mL BSA, 0.1 mg/mL poly(dI-dC), 5 mM DTT, room temperature, 20 min; high values mean tight binding; conditions: protein: recombinant; dsDNA, one strand shown
# Procedure, shortened: (§1)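 In this selection, tagged POU-domain proteins from E. coli BL21, purified under denaturing conditions and renatured, were bound to a PCR-amplified double-stranded random 35-nt library with or without coactivator protein. Reactions held 30 ng protein, 300 ng library and, where used, 28 ng coactivator protein in 20 μL Tris–HCl pH 7.6 binding buffer for 20 min at RT. Complex bands were cut from native 6% PAGE, eluted and PCR-amplified over four rounds, then Illumina-sequenced, and binding preference is the percentage of sequenced 8-mers matching a motif pattern.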
# POU2 (OCT2 POU domain) = molecular target: T1, POU2 (OCT2 POU domain) (human, UniProt P09086 175-386); assay: as above; conditions: protein: recombinant; dsDNA, one strand shown
# T1 sequence: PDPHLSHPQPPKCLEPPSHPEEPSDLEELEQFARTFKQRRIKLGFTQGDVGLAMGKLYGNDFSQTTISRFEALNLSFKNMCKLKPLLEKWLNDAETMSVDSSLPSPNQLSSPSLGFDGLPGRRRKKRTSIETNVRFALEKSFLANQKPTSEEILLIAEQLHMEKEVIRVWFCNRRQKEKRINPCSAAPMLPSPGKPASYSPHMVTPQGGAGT
# Procedure, shortened: as §1
# [1] = molecular target: POU1 (OCT1 POU domain);BOB1 (OBF1, OCA-B) (human;human, UniProt P14859;Q16633 260-458;1-256, |); assay: EMSA-SELEX-seq; with BOB1 (ternary complex band); 20 mM Tris-HCl pH 7.6, 140 mM NaCl, 10% glycerol, 0.5 mM EDTA, 0.05% Triton X-100, 0.1 mg/mL BSA, 0.1 mg/mL poly(dI-dC), 5 mM DTT, room temperature, 20 min; high values mean tight binding; conditions: protein: recombinant;recombinant; copies: 1;1; dsDNA, one strand shown
# Procedure, shortened: as §1
# [2] = molecular target: T2, POU2 (OCT2 POU domain);BOB1 (OBF1, OCA-B) (human;human, UniProt P09086;Q16633 175-386;1-256, |); assay: as above; conditions: protein: recombinant;recombinant; copies: 1;1; dsDNA, one strand shown
# T2 sequence 1: T1 sequence
# T2 sequence 2: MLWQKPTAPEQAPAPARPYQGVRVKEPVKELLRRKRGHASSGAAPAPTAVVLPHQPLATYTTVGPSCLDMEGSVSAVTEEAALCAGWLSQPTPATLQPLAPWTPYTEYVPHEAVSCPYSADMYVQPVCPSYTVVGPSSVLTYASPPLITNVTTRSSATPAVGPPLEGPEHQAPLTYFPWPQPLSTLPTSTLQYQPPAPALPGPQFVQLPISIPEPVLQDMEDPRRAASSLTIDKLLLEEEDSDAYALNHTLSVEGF
# Procedure, shortened: as §1
# Sequence of POU1 (OCT1 POU domain) (P14859 260-458): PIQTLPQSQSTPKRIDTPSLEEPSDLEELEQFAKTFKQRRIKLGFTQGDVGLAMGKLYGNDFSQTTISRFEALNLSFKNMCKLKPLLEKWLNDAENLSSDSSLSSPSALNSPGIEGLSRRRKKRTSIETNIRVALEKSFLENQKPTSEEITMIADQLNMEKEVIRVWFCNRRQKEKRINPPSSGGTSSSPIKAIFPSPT
Sequence,binding signal (POU1 (OCT1 POU domain)),binding signal (POU2 (OCT2 POU domain)),binding signal [1],binding signal [2]
ATGTGAAC,0.0374 % of ANNNNAAN 8-mers,0.0386 % of ANNNNAAN 8-mers,0.0367 % of ANNNNAAN 8-mers,0.0388 % of ANNNNAAN 8-mers
AATGAAAA,0.164 % of ANNNNAAN 8-mers,0.152 % of ANNNNAAN 8-mers,0.202 % of ANNNNAAN 8-mers,0.114 % of ANNNNAAN 8-mers
ACTTCAAT,0.0256 % of ANNNNAAN 8-mers,0.038 % of ANNNNAAN 8-mers,0.0363 % of ANNNNAAN 8-mers,0.0446 % of ANNNNAAN 8-mers
ATCTTAAT,0.126 % of ANNNNAAN 8-mers,0.176 % of ANNNNAAN 8-mers,0.103 % of ANNNNAAN 8-mers,0.135 % of ANNNNAAN 8-mers
AGCTAAAG,0.0278 % of ANNNNAAN 8-mers,0.0282 % of ANNNNAAN 8-mers,0.0289 % of ANNNNAAN 8-mers,0.0256 % of ANNNNAAN 8-mers
AGAGAAAT,0.0679 % of ANNNNAAN 8-mers,0.0708 % of ANNNNAAN 8-mers,0.0753 % of ANNNNAAN 8-mers,0.0784 % of ANNNNAAN 8-mers
AAACCAAA,0.0538 % of ANNNNAAN 8-mers,0.0506 % of ANNNNAAN 8-mers,0.0761 % of ANNNNAAN 8-mers,0.0446 % of ANNNNAAN 8-mers
ATCTGAAT,0.201 % of ANNNNAAN 8-mers,0.232 % of ANNNNAAN 8-mers,0.102 % of ANNNNAAN 8-mers,0.126 % of ANNNNAAN 8-mers
AGAAGAAC,0.0191 % of ANNNNAAN 8-mers,0.0288 % of ANNNNAAN 8-mers,0.0176 % of ANNNNAAN 8-mers,0.0256 % of ANNNNAAN 8-mers
ACTGTAAC,0.0175 % of ANNNNAAN 8-mers,0.0224 % of ANNNNAAN 8-mers,0.0203 % of ANNNNAAN 8-mers,0.0165 % of ANNNNAAN 8-mers
ACGGAAAC,0.0198 % of ANNNNAAN 8-mers,0.019 % of ANNNNAAN 8-mers,0.0289 % of ANNNNAAN 8-mers,0.0305 % of ANNNNAAN 8-mers
ACTATAAA,0.0439 % of ANNNNAAN 8-mers,0.0403 % of ANNNNAAN 8-mers,0.041 % of ANNNNAAN 8-mers,0.0421 % of ANNNNAAN 8-mers
AGTCTAAT,0.147 % of ANNNNAAN 8-mers,0.166 % of ANNNNAAN 8-mers,0.0761 % of ANNNNAAN 8-mers,0.0958 % of ANNNNAAN 8-mers
ACACGAAT,0.0347 % of ANNNNAAN 8-mers,0.0575 % of ANNNNAAN 8-mers,0.0379 % of ANNNNAAN 8-mers,0.0438 % of ANNNNAAN 8-mers
ACCGAAAG,0.0137 % of ANNNNAAN 8-mers,0.0144 % of ANNNNAAN 8-mers,0.0164 % of ANNNNAAN 8-mers,0.0149 % of ANNNNAAN 8-mers
ATTCCAAG,0.045 % of ANNNNAAN 8-mers,0.0512 % of ANNNNAAN 8-mers,0.032 % of ANNNNAAN 8-mers,0.0446 % of ANNNNAAN 8-mers
ACACTAAC,0.0137 % of ANNNNAAN 8-mers,0.0132 % of ANNNNAAN 8-mers,0.0117 % of ANNNNAAN 8-mers,0.014 % of ANNNNAAN 8-mers
AGTAGAAG,0.0404 % of ANNNNAAN 8-mers,0.0391 % of ANNNNAAN 8-mers,0.0336 % of ANNNNAAN 8-mers,0.0297 % of ANNNNAAN 8-mers
AAGCGAAG,0.0271 % of ANNNNAAN 8-mers,0.027 % of ANNNNAAN 8-mers,0.0238 % of ANNNNAAN 8-mers,0.0231 % of ANNNNAAN 8-mers

Sequence,binding signal (POU1 (OCT1 POU domain)),binding signal (POU2 (OCT2 POU domain)),binding signal [1],binding signal [2]
AAGTCAAT,0.0667 % of ANNNNAAN 8-mers,0.0731 % of ANNNNAAN 8-mers,0.0535 % of ANNNNAAN 8-mers,0.0677 % of ANNNNAAN 8-mers
ATGGAAAC,0.0805 % of ANNNNAAN 8-mers,0.0616 % of ANNNNAAN 8-mers,0.11 % of ANNNNAAN 8-mers,0.066 % of ANNNNAAN 8-mers
ACAATAAC,0.0248 % of ANNNNAAN 8-mers,0.0259 % of ANNNNAAN 8-mers,0.0211 % of ANNNNAAN 8-mers,0.0248 % of ANNNNAAN 8-mers
AGAACAAC,0.0153 % of ANNNNAAN 8-mers,0.0132 % of ANNNNAAN 8-mers,0.0125 % of ANNNNAAN 8-mers,0.0239 % of ANNNNAAN 8-mers
ACGTCAAG,0.0191 % of ANNNNAAN 8-mers,0.0253 % of ANNNNAAN 8-mers,0.0203 % of ANNNNAAN 8-mers,0.0198 % of ANNNNAAN 8-mers
AAATGAAG,0.17 % of ANNNNAAN 8-mers,0.188 % of ANNNNAAN 8-mers,0.186 % of ANNNNAAN 8-mers,0.2 % of ANNNNAAN 8-mers
ACATCAAG,0.024 % of ANNNNAAN 8-mers,0.0351 % of ANNNNAAN 8-mers,0.0265 % of ANNNNAAN 8-mers,0.033 % of ANNNNAAN 8-mers
AGCTTAAG,0.029 % of ANNNNAAN 8-mers,0.0391 % of ANNNNAAN 8-mers,0.0379 % of ANNNNAAN 8-mers,0.0355 % of ANNNNAAN 8-mers
AAGGCAAC,0.0187 % of ANNNNAAN 8-mers,0.0167 % of ANNNNAAN 8-mers,0.0195 % of ANNNNAAN 8-mers,0.0264 % of ANNNNAAN 8-mers
AGTGTAAG,0.032 % of ANNNNAAN 8-mers,0.0443 % of ANNNNAAN 8-mers,0.0406 % of ANNNNAAN 8-mers,0.0421 % of ANNNNAAN 8-mers
AAAGTAAA,0.0988 % of ANNNNAAN 8-mers,0.0714 % of ANNNNAAN 8-mers,0.114 % of ANNNNAAN 8-mers,0.0759 % of ANNNNAAN 8-mers
ATCTCAAA,0.0435 % of ANNNNAAN 8-mers,0.0443 % of ANNNNAAN 8-mers,0.0574 % of ANNNNAAN 8-mers,0.038 % of ANNNNAAN 8-mers
AGTTTAAC,0.04 % of ANNNNAAN 8-mers,0.0449 % of ANNNNAAN 8-mers,0.0375 % of ANNNNAAN 8-mers,0.033 % of ANNNNAAN 8-mers
AGCTCAAT,0.037 % of ANNNNAAN 8-mers,0.0316 % of ANNNNAAN 8-mers,0.0261 % of ANNNNAAN 8-mers,0.0223 % of ANNNNAAN 8-mers
ATCGCAAG,0.0179 % of ANNNNAAN 8-mers,0.0219 % of ANNNNAAN 8-mers,0.023 % of ANNNNAAN 8-mers,0.0206 % of ANNNNAAN 8-mers
AATGTAAC,0.0591 % of ANNNNAAN 8-mers,0.0639 % of ANNNNAAN 8-mers,0.046 % of ANNNNAAN 8-mers,0.0545 % of ANNNNAAN 8-mers
AAGATAAC,0.0248 % of ANNNNAAN 8-mers,0.0334 % of ANNNNAAN 8-mers,0.0285 % of ANNNNAAN 8-mers,0.0388 % of ANNNNAAN 8-mers
AACACAAT,0.0351 % of ANNNNAAN 8-mers,0.0351 % of ANNNNAAN 8-mers,0.0293 % of ANNNNAAN 8-mers,0.0421 % of ANNNNAAN 8-mers
